Measured values reported in PubChem BioAssay AID1211 (NMMLSC, 2008).
Calls of active or inactive are those of the source. No rule for the calls is given here.

Biological target: Estrogen receptor (Homo sapiens) (UniProt P03372)
Test: displacement of fluorescent estrogen from ERalpha – cell-based, Cos7 ERalpha-GFP, flow cytometry, primary screen (AID 1211);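 also: 0% = DMSO vehicle wells and 100% = no E2-Alexa633 signal left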
Conditions: fluorescent ligand competition, stronger effect = higher value

Estrogen receptor (Homo sapiens), sequence (P03372 whole entry, looked up): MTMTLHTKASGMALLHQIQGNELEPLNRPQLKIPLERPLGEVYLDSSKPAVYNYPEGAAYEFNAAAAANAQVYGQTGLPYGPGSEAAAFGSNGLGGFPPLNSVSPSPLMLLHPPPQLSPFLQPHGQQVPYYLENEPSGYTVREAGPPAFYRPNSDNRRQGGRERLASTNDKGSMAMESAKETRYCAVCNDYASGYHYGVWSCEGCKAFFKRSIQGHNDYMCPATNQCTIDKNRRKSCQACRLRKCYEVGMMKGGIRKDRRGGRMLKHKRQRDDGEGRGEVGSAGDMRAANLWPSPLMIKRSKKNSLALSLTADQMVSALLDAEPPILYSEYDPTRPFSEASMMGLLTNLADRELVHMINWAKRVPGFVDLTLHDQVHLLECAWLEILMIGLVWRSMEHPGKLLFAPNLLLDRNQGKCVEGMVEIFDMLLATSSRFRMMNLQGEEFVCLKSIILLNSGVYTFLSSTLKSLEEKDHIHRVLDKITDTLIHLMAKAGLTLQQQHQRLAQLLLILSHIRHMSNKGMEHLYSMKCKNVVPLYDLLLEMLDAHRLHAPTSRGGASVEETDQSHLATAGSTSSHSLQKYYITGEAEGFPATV

Compound | inhibition of ligand binding (at 10 µM) | inhibition of ligand binding (binding inhibition, at 0.1 µM) [%]
COc1ccc(-c2nn(-c3ccccc3)cc2/C=C2/SC(=S)N(Cc3ccco3)C2=O)c(C)c1 | 21% (active) | 67
COC1=C/C(=C/c2c(N)n3cc(C)sc3nc2=O)C=CC1=O | 34% (inactive) | 10
O=C(Cc1ccc(S(=O)(=O)N2CCOCC2)s1)Nc1nc2c(s1)CCCC2 | 46% (inactive) | 32
CCOC(=O)c1ccc(NC(=O)CSc2nc(C)cc(=O)[nH]2)cc1 | 49% (inactive) | 21
CSc1ccccc1NC(=O)c1noc2c1CCC2 | 56% (inactive) | 26
NC(=O)c1oc2ccccc2c1NC(=O)c1nc2ccccc2s1 | 43% (inactive) | 4
CCCCN(CCCC)S(=O)(=O)c1ccc(NC(=O)Cc2cccs2)cc1 | 61% (inactive) | 46
O=C(O)C1Nc2c(C(=O)N3CCOCC3)cccc2C2C=CCC12 (configuration not stated) | 28% (inactive) | 15
Cc1ccc(C)c(SCC(=O)OCC(=O)c2ccco2)c1 | 0% (inactive) | 28
Oc1ccc(-c2cn3c(n2)SCC3)cc1 | 37% (inactive) | 22
COc1cc(C2Nc3c(F)cccc3C3C=CCC32)cc(Br)c1OC (configuration not stated) | 10% (inactive) | 20
CC1(C)OC(C)(C)/C(=C/Nc2ccc(O)cc2)C1=O | 10% (inactive) | 12
O=C(Cc1cccs1)Nc1ccccn1 | 0% (inactive) | 16
Nc1ccc2oc(-c3ccccc3Cl)cc(=O)c2c1O | 46% (inactive) | 30
Oc1ccc(-c2nccc(-c3cccs3)n2)cc1 | 40% (inactive) | 28
Oc1ccc(N=Cc2ccc(O)c(O)c2)cc1 | 0% (inactive) | 41
